Test results: PubChem BioAssay (NCATS)
Inconclusive results are not listed. Calls of active or inactive are those of the source. Unless noted, calls follow the shape of the dose curve; as a rule, active = well fitted curve in the direction sought with a large enough effect; inconclusive = small, poorly fitted or top-dose-only effect, or another doubt; inactive = no such curve, though single readings can be large; an effect the other way counts as inactive or inconclusive.

Tests used:
[1] = Viability counterscreen for antagonist of constitutive androstane receptor (CAR) against the NCATS DSHEA and TCM libraries (AID 1794837);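 also: compound exposure lasted 24 h before viability reading; 0% is about no effect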
How it was run: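 HepG2-CYP2B6-hCAR cells (2,500/well) were allowed to attach for 5 h, then exposed to compounds with 48 uM CITCO for 24 h at 37C. Viability was read by CellTiter-Fluor fluorescence after 1 h.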

[2] = Viability counterscreen for agonist of constitutive androstane receptor (CAR) against the NCATS DSHEA and TCM libraries (AID 1794838); also: 0% is about no effect
How it was run: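 HepG2-CYP2B6-hCAR cells (2,500/well) attached 5 h, then got compounds plus 0.75 uM PK11195 final. After 24 h at 37C, viability read by CellTiter-Fluor fluorescence (Ex/Em 405/540 nm).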

[3] = target: Nuclear receptor subfamily 1 group I member 3 (Homo sapiens) (UniProt Q14994); assay: Primary qHTS for agonist of constitutive androstane receptor (CAR) against the NCATS DSHEA and TCM libraries (AID 1794839);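 also: HepG2 cells expressing human CAR with a CYP2B6 reporter plus PK11195 antagonist; 0% is about no effect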
Sequence of Nuclear receptor subfamily 1 group I member 3 (Homo sapiens) (Q14994 whole entry, looked up): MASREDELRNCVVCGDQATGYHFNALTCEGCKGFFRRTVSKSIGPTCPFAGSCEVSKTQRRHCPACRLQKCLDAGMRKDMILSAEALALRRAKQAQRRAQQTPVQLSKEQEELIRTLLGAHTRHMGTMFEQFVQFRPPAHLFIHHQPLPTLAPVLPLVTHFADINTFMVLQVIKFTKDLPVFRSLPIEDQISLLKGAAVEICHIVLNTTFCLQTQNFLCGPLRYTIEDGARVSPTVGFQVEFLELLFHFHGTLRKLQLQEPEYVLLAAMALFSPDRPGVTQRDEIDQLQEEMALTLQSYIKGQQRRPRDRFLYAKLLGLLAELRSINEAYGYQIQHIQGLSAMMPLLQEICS
How it was run: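 HepG2-CYP2B6-hCAR cells (2,500/well) were attached for 5 h, then treated for 24 h at 37 °C with compounds plus 0.75 µM PK11195. Luciferase luminescence (ONE-Glo) was read, with CellTiter-Fluor viability (Ex/Em 405/540 nm).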

[4] = HepG2 viability counterscreen (readout 2: ATP content) against the NCATS DSHEA and TCM libraries (AID 1794840);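 also: HepG2 cells exposed to substances for about 24 h; 0% is about no effect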
How it was run: (§1)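 HepG2 cells (1,000 cells/well) attached ~4 h, then treated ~24 h at 37C with substances. Protease activity read by GF-AFC (25 uM final, 30 min, Ex/Em 380/510 nm); ATP content then by CellTiter-Glo luminescence.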

[5] = HepG2 viability counterscreen (readout 1: protease activity) against the NCATS DSHEA and TCM libraries (AID 1794841);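 also: cells exposed to compounds for about 24 h before the protease read; 0% is about no effect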
How it was run: as §1

[6] = target: Cytochrome P450 2D6 (Homo sapiens) (UniProt P10635); assay: qHTS for inhibitors of CYP2D6 against the NCATS DSHEA and TCM libraries (AID 1919972); also: potency is read from the fitted curve at half-maximal effect; as to activity change, negative = inhibition: % is scaled to controls: 0 for no effect and ±100 for the full control effect
Sequence of Cytochrome P450 2D6 (Homo sapiens) (P10635 whole entry, looked up): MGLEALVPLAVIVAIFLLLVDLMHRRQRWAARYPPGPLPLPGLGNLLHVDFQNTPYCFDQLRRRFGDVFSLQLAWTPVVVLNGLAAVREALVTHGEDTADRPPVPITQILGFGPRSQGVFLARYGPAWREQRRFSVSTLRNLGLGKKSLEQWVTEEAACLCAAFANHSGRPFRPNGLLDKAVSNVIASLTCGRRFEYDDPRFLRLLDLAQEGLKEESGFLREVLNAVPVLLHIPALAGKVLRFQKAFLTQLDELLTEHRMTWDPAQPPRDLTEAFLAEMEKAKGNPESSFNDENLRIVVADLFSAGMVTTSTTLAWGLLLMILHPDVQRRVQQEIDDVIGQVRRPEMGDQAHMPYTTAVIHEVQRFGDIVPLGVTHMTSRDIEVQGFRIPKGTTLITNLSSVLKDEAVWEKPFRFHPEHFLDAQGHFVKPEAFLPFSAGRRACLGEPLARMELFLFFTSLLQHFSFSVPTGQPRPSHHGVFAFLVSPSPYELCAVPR
How it was run: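 Luminescent P450-Glo read-out of CYP2D6 turnover of a luciferin substrate after NADPH-driven reaction of 30-45 min at room temperature. Compounds were first preincubated 15 min with enzyme at titrated concentrations; quinidine was the intraplate control.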

[7] = target: Cytochrome P450 2C9 (Homo sapiens) (UniProt P11712); assay: qHTS for inhibitors of CYP2C9 against the NCATS DSHEA and TCM libraries (AID 1919973); also: potency is read from the fitted curve at half-maximal effect;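 as to activity change, negative = inhibition: luminogenic pro-luciferin CYP2C9 substrate turned into luciferin with NADPH regeneration; % is scaled to controls: 0 for no effect and ±100 for the full control effect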
Sequence of Cytochrome P450 2C9 (Homo sapiens) (P11712 whole entry, looked up): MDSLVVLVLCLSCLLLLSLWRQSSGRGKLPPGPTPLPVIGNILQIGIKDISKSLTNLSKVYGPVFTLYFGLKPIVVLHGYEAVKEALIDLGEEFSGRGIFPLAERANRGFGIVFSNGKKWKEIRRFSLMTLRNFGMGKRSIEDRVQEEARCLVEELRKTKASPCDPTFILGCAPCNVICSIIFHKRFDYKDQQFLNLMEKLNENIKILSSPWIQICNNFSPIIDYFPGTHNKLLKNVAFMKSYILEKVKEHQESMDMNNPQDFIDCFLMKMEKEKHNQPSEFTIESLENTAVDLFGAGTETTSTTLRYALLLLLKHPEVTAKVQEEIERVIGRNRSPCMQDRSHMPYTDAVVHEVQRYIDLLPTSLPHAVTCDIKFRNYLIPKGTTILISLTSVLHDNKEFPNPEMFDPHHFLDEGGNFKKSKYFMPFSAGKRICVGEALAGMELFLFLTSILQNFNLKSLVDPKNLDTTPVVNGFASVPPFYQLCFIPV
How it was run: (§2)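 Luminescent P450-Glo format: compounds preincubated 15 min with enzyme and luciferin substrate, reaction run 30-45 min after NADPH regeneration solution. Intraplate controls: ketoconazole for CYP3A4 and CYP2C19, sulfaphenazole for CYP2C9.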

[8] = target: Cytochrome P450 2C19 (Homo sapiens) (UniProt P33261); assay: qHTS for inhibitors of CYP2C19 against the NCATS DSHEA and TCM libraries (AID 1919974);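 also: luminescence from luciferin released by CYP2C19 oxidation of a pro-luciferin substrate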; also: potency is read from the fitted curve at half-maximal effect
Sequence of Cytochrome P450 2C19 (Homo sapiens) (P33261 whole entry, looked up): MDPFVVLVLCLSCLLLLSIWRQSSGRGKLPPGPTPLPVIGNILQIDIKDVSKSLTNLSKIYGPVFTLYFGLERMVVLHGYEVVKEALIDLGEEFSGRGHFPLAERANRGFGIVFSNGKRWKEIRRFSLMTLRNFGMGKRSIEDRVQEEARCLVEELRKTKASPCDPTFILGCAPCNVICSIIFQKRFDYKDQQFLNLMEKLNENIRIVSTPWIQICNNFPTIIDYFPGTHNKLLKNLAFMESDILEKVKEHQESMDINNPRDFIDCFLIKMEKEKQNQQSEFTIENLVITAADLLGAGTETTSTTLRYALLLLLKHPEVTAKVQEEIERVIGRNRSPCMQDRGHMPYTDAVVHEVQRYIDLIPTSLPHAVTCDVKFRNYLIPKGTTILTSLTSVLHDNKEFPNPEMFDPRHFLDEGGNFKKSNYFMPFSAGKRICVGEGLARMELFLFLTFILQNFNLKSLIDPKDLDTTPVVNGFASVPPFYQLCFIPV
How it was run: as §2

[9] = KB-3-1 P-gp reporter qHTS against the NCATS DSHEA and TCM libraries (AID 1919975); also: 0% is about no effect
How it was run: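 Parental KB-3-1 human cervical adenocarcinoma cells (500 cells/well, DMEM + 10% FBS) were treated with substances for ~72 h at 37C; viability was read by CellTiter-Glo luminescence.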

[10] = target: Cytochrome P450 1A2 (Homo sapiens) (UniProt P05177); assay: qHTS for inhibitors of CYPIA2 against the NCATS DSHEA and TCM libraries (AID 1919976); also: potency is read from the fitted curve at half-maximal effect
Sequence of Cytochrome P450 1A2 (Homo sapiens) (P05177 whole entry, looked up): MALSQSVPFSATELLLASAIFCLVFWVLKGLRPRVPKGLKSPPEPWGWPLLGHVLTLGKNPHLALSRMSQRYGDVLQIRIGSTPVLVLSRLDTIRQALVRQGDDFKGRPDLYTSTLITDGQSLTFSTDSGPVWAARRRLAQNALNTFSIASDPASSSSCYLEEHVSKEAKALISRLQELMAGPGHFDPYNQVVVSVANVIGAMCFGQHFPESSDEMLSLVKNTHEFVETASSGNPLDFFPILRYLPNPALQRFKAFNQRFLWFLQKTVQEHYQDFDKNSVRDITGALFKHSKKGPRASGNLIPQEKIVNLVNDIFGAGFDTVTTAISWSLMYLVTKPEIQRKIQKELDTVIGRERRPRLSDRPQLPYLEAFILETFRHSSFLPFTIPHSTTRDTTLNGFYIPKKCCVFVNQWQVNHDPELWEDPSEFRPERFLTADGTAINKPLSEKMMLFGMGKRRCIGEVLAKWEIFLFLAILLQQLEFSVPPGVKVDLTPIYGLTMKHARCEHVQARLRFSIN
How it was run: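 Human CYP1A2 with pro-luciferin substrate (typically 100 mM KPO4), 15 min preincubation with compound, then 1x NADPH regeneration for 30-45 min at room temperature in the dark. Luciferin quantified by luciferase luminescence; furafylline intraplate control.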

[11] = qHTS Counterscreen for compound interference against the NCATS DSHEA and TCM libraries (AID 1919978); details: firefly luciferase detection reagent interference, luminescence; also: % of control where 0% means no effect
How it was run: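 D-luciferin (1 uM final) or 100 mM potassium phosphate buffer alone was preincubated 15 min at RT with compounds (19.5 nM to 39.8 uM final). Luciferin detection reagent was then added and luminescence read after 30 min at RT.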

[12] = Dual reporter qHTS for agonist of Pregnane X Receptor (hPXR) against the NCATS DSHEA and TCM libraries: Fluorescence readout (AID 1920058); also: 0% is about no effect
How it was run: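 hPXR-Luc HepG2 cells, 2000/well in charcoal-stripped serum, attached 5 h, dosed for ~24 h at 37 °C. Fluorescence read is CellTiter-Fluor viability (Ex/Em 405/540 nm); rifampicin positive, tetraoctyl ammonium bromide (92 µM) cytotoxicity controls.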

[13] = target: Nuclear receptor subfamily 1 group I member 2 (Homo sapiens) (UniProt O75469); assay: Dual reporter qHTS for agonist of Pregnane X Receptor (hPXR) against the NCATS DSHEA and TCM libraries: Luminescence readout (AID 1920059); also: potency is read from the fitted curve at half-maximal effect; as to activation: 0% is about no effect
Sequence of Nuclear receptor subfamily 1 group I member 2 (Homo sapiens) (O75469 whole entry, looked up): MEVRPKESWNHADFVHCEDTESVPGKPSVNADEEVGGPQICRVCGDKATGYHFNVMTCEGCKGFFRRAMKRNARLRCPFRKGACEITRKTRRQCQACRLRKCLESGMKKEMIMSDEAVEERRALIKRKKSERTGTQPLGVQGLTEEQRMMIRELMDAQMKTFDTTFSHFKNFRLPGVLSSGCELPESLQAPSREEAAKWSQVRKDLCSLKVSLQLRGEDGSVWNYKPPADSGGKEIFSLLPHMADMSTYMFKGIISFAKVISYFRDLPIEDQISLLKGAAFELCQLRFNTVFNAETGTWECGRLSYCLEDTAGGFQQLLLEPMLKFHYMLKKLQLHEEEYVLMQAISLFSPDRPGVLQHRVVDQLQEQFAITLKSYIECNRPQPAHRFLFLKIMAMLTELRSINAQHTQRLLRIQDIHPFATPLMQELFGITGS
How it was run: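 hPXR-Luc HepG2 cells, 2000/well in 5% charcoal-stripped FBS medium, attached 5 h, then exposed 24 h at 37C to compounds. Viability by CellTiter-Fluor, then luciferase luminescence with ONE-Glo.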

[14] = target: Nuclear receptor subfamily 1 group I member 2 (Homo sapiens) (UniProt O75469); assay: Dual reporter qHTS for antagonist of Pregnane X Receptor (hPXR) against the NCATS DSHEA and TCM libraries: Luminescence Readout (AID 1920060);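 also: HepG2 cells carrying hPXR luciferase reporter stimulated with rifampicin at 2 µM; 0% is about no effect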
How it was run: (§3)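 HepG2 hPXR-Luc, 2000 cells/well, charcoal-stripped FBS medium; 5 h attach; RIF 2 uM final; 24 h 37C/5% CO2; CellTiter-Fluor 1 h, fluor 405/540; ONE-Glo 30 min RT, lum.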

[15] = Dual reporter qHTS for antagonist of Pregnane X Receptor (hPXR) against the NCATS DSHEA and TCM libraries: Fluorescence Readout (AID 1920061); also: 0% is about no effect
How it was run: as §3

[16] = target: Cytochrome P450 3A4 (Homo sapiens) (UniProt P08684); assay: qHTS for inhibitors of CYP3A4 against the NCATS DSHEA and TCM libraries (AID 1919971); also: potency is read from the fitted curve at half-maximal effect;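 as to activity change, negative = inhibition: % is scaled to controls: 0 for no effect and ±100 for the full control effect; inhibition lowers luminescence from luciferin made by CYP3A4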
Sequence of Cytochrome P450 3A4 (Homo sapiens) (P08684 whole entry, looked up): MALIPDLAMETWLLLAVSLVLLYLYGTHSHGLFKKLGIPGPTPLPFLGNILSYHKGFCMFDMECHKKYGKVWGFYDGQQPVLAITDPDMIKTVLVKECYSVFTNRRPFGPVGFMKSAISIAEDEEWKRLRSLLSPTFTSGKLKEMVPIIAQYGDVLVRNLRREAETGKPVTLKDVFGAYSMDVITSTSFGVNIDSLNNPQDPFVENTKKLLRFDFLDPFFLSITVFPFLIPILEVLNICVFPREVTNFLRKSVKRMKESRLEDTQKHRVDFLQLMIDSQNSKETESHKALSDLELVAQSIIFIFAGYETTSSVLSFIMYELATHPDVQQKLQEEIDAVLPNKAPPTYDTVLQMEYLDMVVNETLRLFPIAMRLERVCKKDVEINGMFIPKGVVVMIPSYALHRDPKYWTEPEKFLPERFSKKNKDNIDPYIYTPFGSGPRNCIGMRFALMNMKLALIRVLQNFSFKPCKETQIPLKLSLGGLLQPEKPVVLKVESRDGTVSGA
How it was run: as §2

[17] = target: Mitogen-activated protein kinase 10 (Mus musculus) (UniProt Q61831); assay: JNK3 AlphaScreen Assay (AID 530; active = well fitted curve in either direction with a large enough effect, not every such curve was filed as active;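 also: kinase came from lysate of stimulated human HepG2 cells; signal reports phosphorylation of biotinylated GST-cJun 1-79 at Ser73 with 10 µM ATP; % is scaled to controls: 0 for no effect and ±100 for the full control effect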)
How it was run: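 Pre-activated (IL-1β/TNFα) JNK3 in HepG2 lysates phosphorylates biotin-GST-cJun(1-79), 10 uM ATP; anti-phospho-cJun(Ser73) AlphaScreen read at room temperature, pH 7.6 Tris buffer. Compounds pre-incubated 15 min as titrations.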

[18] = target: Ubiquitin carboxyl-terminal hydrolase 1 (Homo sapiens) (UniProt O94782); assay: Inhibitors of USP1/UAF1: Pilot qHTS (AID 504865);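 also: rhodamine fluorescence freed from ubiquitin-rhodamine substrate followed over time; top concentration of the series differs between compounds; % is scaled to controls: 0 for no effect and ±100 for the full control effect; nearly all actives have a fitted effect of over 35% in size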
Sequence of Ubiquitin carboxyl-terminal hydrolase 1 (Homo sapiens) (O94782 whole entry, looked up): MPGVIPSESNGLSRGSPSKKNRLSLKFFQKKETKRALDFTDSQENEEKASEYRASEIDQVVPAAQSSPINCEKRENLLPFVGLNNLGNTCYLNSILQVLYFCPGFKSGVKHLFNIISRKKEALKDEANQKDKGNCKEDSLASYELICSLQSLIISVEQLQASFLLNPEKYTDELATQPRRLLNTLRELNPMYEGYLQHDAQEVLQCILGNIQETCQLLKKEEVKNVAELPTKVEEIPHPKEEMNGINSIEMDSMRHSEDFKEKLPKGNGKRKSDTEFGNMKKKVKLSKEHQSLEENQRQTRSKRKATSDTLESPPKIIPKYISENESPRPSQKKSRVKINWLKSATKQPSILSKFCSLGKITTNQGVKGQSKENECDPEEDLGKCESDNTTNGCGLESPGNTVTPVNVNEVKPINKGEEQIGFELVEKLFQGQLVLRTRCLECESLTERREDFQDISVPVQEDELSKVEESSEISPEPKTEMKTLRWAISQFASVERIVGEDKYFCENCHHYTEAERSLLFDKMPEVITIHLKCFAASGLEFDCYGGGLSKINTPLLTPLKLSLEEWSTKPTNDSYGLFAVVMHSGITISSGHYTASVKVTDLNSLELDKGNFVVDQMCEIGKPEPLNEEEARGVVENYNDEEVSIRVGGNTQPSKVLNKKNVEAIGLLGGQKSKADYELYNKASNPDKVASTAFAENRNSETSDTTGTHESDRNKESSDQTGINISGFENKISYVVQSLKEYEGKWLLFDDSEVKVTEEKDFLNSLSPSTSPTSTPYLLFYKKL
How it was run: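 USP1/UAF1 complex (1nM) preincubated with compound 15 min at room temperature, then Ub-Rho substrate (150nM final) added. Fluorescence read kinetically at 480/540 nm, 6 reads every 60 seconds. Buffer: 50mM HEPES pH 7.8, 0.5mM EDTA, 0.1 mg/ml BSA, 1mM TCEP, 0.01% Tween-20.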

[19] = target: Glucocorticoid receptor (Homo sapiens) (UniProt P04150); assay: GR-GFP Redistribution (AID 450;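 active = compounds whose dose series gives a full or clear partial fitted curve of increased nuclear translocation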; also: potency is read from the fitted curve at half-maximal effect); details: U2OS GR-GFP nuclear translocation, laser cytometry, 2 h
Sequence of Glucocorticoid receptor (Homo sapiens) (P04150 whole entry, looked up): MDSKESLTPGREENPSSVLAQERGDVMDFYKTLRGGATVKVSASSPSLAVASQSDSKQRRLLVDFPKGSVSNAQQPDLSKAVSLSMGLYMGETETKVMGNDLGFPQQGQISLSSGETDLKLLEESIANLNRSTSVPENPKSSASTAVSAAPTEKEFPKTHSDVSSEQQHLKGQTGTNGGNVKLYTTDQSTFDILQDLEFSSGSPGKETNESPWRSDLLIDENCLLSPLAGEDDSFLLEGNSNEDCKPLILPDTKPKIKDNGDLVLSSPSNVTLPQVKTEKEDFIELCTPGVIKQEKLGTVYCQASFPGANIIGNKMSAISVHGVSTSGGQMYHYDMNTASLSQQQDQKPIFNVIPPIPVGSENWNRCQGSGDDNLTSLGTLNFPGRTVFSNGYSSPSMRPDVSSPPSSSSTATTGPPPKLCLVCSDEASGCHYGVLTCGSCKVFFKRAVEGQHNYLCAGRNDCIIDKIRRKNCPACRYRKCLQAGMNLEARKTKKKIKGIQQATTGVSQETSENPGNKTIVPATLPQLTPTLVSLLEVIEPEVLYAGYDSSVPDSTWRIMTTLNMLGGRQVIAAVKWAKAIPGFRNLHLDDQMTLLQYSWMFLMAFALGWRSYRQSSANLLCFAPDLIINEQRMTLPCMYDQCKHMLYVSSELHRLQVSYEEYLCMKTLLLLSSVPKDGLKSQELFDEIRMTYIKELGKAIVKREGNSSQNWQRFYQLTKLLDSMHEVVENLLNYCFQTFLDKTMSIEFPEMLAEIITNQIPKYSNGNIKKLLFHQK

[20] = NFAT Signaling Pathway (AID 444; active = well fitted curve in either direction with a large enough effect, not every such curve was filed as active;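 also: carbachol stimulus at about its EC50 of 1 µM final; % is scaled to controls: 0 for no effect and ±100 for the full control effect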); details: Jurkat NFAT-bla M1, carbachol, beta-lactamase ratio, 5 h; at 7.69 µM (top of the series) unless noted
How it was run: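 Jurkat cells with NFAT-driven β-lactamase reporter and co-expressed M1 receptor, stimulated with carbachol (final 1 uM, ~EC50), compound titration, 5 h at 37 °C. CCF4 loaded 1 h at RT; 460/530 nm ratio gave %activity and AC50.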

CC(C)[C@H](C)CC[C@@H](C)[C@H]1CC[C@H]2[C@@H]3CC=C4C[C@@H](O)CC[C@]4(C)[C@H]3CC[C@]12C
inactive: outcome [1] | outcome [2] | Potency [3] | outcome [4] | outcome [5] | Potency [6] | Potency [7] | Potency [8] | outcome [9] | Potency [10] | max response [11] 2.09% | outcome [12] | Potency [13] | outcome [14] | outcome [15]

CC(C)=CCCC(C)(OC1OC(COC2OC(CO)C(O)C2O)C(O)C(O)C1O)C1CCC2(C)C1C(O)CC1C3(C)CCC(OC4OC(CO)C(O)C(O)C4OC4OC(CO)C(O)C(O)C4O)C(C)(C)C3CCC12C (centres undefined)
inactive: outcome [1] | outcome [2] | Potency [3] | outcome [4] | outcome [5] | Potency [16] | Potency [6] | Potency [7] | Potency [8] | outcome [9] | max response [11] 2.08% | outcome [12] | Potency [13] | outcome [14] | outcome [15]

C=C1C[C@@]23CC[C@H]4[C@](C)(CCC[C@]4(C)C(=O)O[C@@H]4O[C@H](CO)[C@@H](O)[C@H](O)[C@H]4O)[C@@H]2CC[C@]1(O[C@H]1O[C@@H](CO)[C@H](O)[C@@H](O)[C@@H]1O)C3
inactive: outcome [1] | outcome [2] | Potency [3] | outcome [4] | outcome [5] | Potency [16] | Potency [6] | Potency [7] | outcome [9] | max response [11] 3.88% | outcome [12] | Potency [13] | outcome [14] | outcome [15]

O=C(/C=C/c1ccc(O)c(O)c1)O[C@@H]1CC(C(=O)O)=C[C@@H](O)[C@H]1O
inactive: outcome [1] | outcome [2] | Potency [3] | outcome [4] | outcome [5] | Potency [16] | Potency [6] | Potency [7] | Potency [8] | outcome [9] | Potency [10] | max response [11] 4.08% | outcome [12] | Potency [13] | outcome [14] | outcome [15]

COCCn1c(=O)c(-c2cccs2)nc2cnc(N3CCNCC3)nc21
inactive: Potency [17] | Potency [18]

O[C@@H]1[C@@H](O)[C@H](OC/C=C/c2ccccc2)O[C@H](CO[C@@H]2OC[C@H](O)[C@H](O)[C@H]2O)[C@H]1O
inactive: outcome [1] | outcome [2] | Potency [3] | outcome [4] | outcome [5] | Potency [16] | Potency [6] | Potency [7] | Potency [8] | outcome [9] | Potency [10] | max response [11] 4.06% | outcome [12] | Potency [13] | outcome [14] | outcome [15]

COc1ccc2[nH]cc(CCNc3nc(-c4ccccc4OC)nc4ccccc34)c2c1
inactive: Potency [19] > 46 µM | Potency [17] | Potency [18]

CCCCCCC/C=C/C(=O)CCc1ccc(O)c(OC)c1
inactive: outcome [1] | outcome [2] | Potency [3] | outcome [4] | outcome [5] | outcome [9] | max response [11] 6.04% | outcome [12] | outcome [14] | outcome [15]
active: Potency [16] 14.1 µM | Potency [6] 10 µM | Potency [7] 25.1 µM | Potency [8] 6.31 µM

CCCCCCCCCCCCCCCCCCCCCCCCCCCCCCO
inactive: viability change, negative = cytotoxic [1] -4.15% [at 5 µM] | activity change, negative = cytotoxicity [2] 8.74% [at 5 µM] | activation [3] -23.2% [at 5 µM] | activity change, negative = cytotoxic [4] -1.11% [at 3.42 µM] | activity change, negative = inhibition [5] 5.84% [at 3.42 µM] | activity change, negative = inhibition [16] 9.22% [at 4.27 µM] | activity change, negative = inhibition [6] -0.757% [at 4.27 µM] | activity change, negative = inhibition [7] 4.8% [at 4.27 µM] | activity change, negative = inhibition [8] 9.51% [at 4.27 µM] | activity change, negative = inhibition [9] -11% [at 3.26 µM] | max response [11] -2.33% | activation [12] 1.05% [at 5 µM] | activation [13] -7.37% [at 5 µM] | activity change, negative = inhibition [14] -14.7% [at 5 µM] | activity change, negative = inhibition [15] 2.96% [at 5 µM]

CCCCC/C=C/C(=O)CCc1ccc(O)c(OC)c1
inactive: outcome [1] | outcome [2] | Potency [3] | outcome [4] | outcome [5] | Potency [7] | outcome [9] | max response [11] 4.24% | outcome [12] | outcome [14] | outcome [15]
active: Potency [16] 17.8 µM | Potency [8] 7.08 µM | Potency [10] 15.8 µM | Potency [13] 31.6 µM

OCCc1ccc(O)cc1
inactive: outcome [1] | outcome [2] | Potency [3] | outcome [4] | outcome [5] | Potency [16] | Potency [6] | Potency [7] | Potency [8] | outcome [9] | Potency [10] | max response [11] -3.57% | outcome [12] | Potency [13] | outcome [14] | outcome [15]

Cc1ncc(COP(=O)(O)O)c(C)c1O
inactive: activity change, negative = inhibition [20] -4.14% | Potency [19] > 46 µM | activity change, negative = inhibition [17] 4.19% [at 11.4 µM] | outcome [1] | outcome [2] | Potency [3] | outcome [4] | outcome [5] | Potency [16] | Potency [6] | outcome [9] | max response [11] -1.84% | outcome [12] | Potency [13] | outcome [14] | outcome [15]
active: Potency [8] 7.08 µM

O=C(O)c1ccccc1
inactive: Potency [17] | outcome [1] | outcome [2] | Potency [3] | outcome [4] | outcome [5] | Potency [16] | Potency [6] | Potency [7] | Potency [8] | outcome [9] | max response [11] -0.483% | outcome [12] | Potency [13] | outcome [14] | outcome [15]
